Consider seven compounds from PubChem BioAssay (EPA / NIEHS).

As usually defined, the AC50 is the midpoint of the concentration-response curve, whichever way the signal moves.

Test [1] deals with Paired box protein Pax-6 (Homo sapiens) (UniProt P26367). Kind of test: ATG_Pax6_CIS: Attagene CIS-FACTORIAL HepG2 Assay for human Paired Box 6 (PAX6) (AID 2282956). Particulars: HepG2 CIS-FACTORIAL PAX6 reporter transcription, RNA readout; actives raise or lower the signal. The essentials:
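Readout: reporter transcript fluorescence after RT-PCR and capillary electrophoresis. Cells: HepG2, transiently transfected with cis-regulated MRTUs. Exposure 24 h. Gain or loss of signal fitted bidirectionally relative to DMSO.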

Test [2] in a line: ATG_PXRE_CIS: Attagene CIS-FACTORIAL HepG2 Assay for human Pregnane X Receptor Element (PXRE) (AID 2282957). Particulars: HepG2 Attagene CIS-FACTORIAL PXRE reporter, mRNA; actives raise or lower the signal. The essentials:
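Using HepG2 transfected with multiple reporter transcription units, endogenous factor-driven transcription was scored as reporter mRNA after 24 h exposure.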

Test [3] is described as follows: ATG_PPRE_CIS: Attagene CIS-FACTORIAL HepG2 Assay for human Peroxisome Proliferator-activated Response Element (PPRE) (AID 2282958). Particulars: HepG2 PPRE cis-element reporter, Attagene transcription factor profiling; actives raise or lower the signal. The method, boiled down: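 Multiplexed reporter transcription units under cis-regulatory promoters were transfected into HepG2 cells to capture endogenous factor activity. A 24 h incubation preceded RNA isolation and fluorescent RT-PCR fragment analysis.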

Test [4] can be described thus: ATG_RORE_CIS: Attagene CIS-FACTORIAL HepG2 Assay for human RAR-related Orphan Receptor Element (RORE) (AID 2282959). Particulars: HepG2 Attagene cis-factorial RORE reporter, mRNA; actives raise or lower the signal. The essentials:
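Fluorescence intensity of reporter-specific cDNA fragments, separated by capillary electrophoresis, gives the signal. Source: HepG2 liver cells transiently transfected with cis-element reporters and exposed 24 h; DMSO-normalized bidirectional fit.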

Test [5] is described as follows: ATG_Sox_CIS: Attagene CIS-FACTORIAL HepG2 Assay for human SRY-box transcription factor (SOX) (AID 2282960). The conditions noted are these: HepG2 Attagene cis-factorial SOX reporter, mRNA; actives raise or lower the signal. The method, boiled down: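 After 24 h of chemical treatment, transfected HepG2 reporter cells are lysed for total RNA. Transcript levels come from RT-PCR with labelled primer extension and capillary electrophoresis, analysed bidirectionally versus DMSO.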

Test [6] concerns the target Transcription factor Sp1 (Homo sapiens) (UniProt P08047). Kind of test: ATG_Sp1_CIS: Attagene CIS-FACTORIAL HepG2 Assay for human Specificity Protein 1 (Sp1) (AID 2282961). Particulars: HepG2 Sp1 cis-reporter transcription, actives raise or lower the signal. The essentials: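 Sp1-driven reporter mRNA, read as capillary electrophoresis fluorescence after RT-PCR, in transiently transfected HepG2 cells dosed for 24 h; signal change in either direction relative to DMSO.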

Test [7] can be described thus: ATG_SREBP_CIS: Attagene CIS-FACTORIAL HepG2 Assay for human Sterol Regulatory Element Binding (SREBP) (AID 2282962). The conditions noted are these: HepG2 Attagene cis-factorial SREBP reporter, mRNA; actives raise or lower the signal. The essentials: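 Readout: fluorescent reporter-transcript peaks resolved by capillary electrophoresis after RT-PCR. Cells were human HepG2 carrying transfected cis-promoter reporter constructs, dosed for 24 h. Gain or loss of signal was fitted against DMSO controls.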

Test [8] deals with Signal transducer and activator of transcription 3 (Homo sapiens) (UniProt P40763). Kind of test: ATG_STAT3_CIS: Attagene CIS-FACTORIAL HepG2 Assay for human Signal Transducer and Activator of Transcription 3 (STAT3) (AID 2282963). The conditions noted are these: HepG2, Attagene cis-factorial STAT3 reporter transcription; actives raise or lower the signal. The method, boiled down:
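Readout: fluorescent reporter mRNA fragments resolved by capillary electrophoresis. Setup: HepG2 transfected with MRTUs reporting endogenous transcription-factor activity, dosed 24 h. Gain or loss of signal fitted bidirectionally against DMSO control.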

A short description of test [9]: ATG_TA_CIS: Attagene CIS-FACTORIAL HepG2 Assay for human TA Basal Promoter (AID 2282964). Particulars: HepG2 Attagene CIS-factorial TA basal promoter reporter; actives raise or lower the signal. The essentials: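 Steps: transfect HepG2 with MRTUs; dose 24 h; isolate RNA, DNase-treat, reverse-transcribe; PCR and FAM-label reporter cDNA; digest with HpaI 2h at 37 C; run capillary electrophoresis. Activity fitted both directions against DMSO.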

The nature of test [10]: ATG_TCF_b_cat_CIS: Attagene CIS-FACTORIAL HepG2 Assay for human T-Cell-Factor with beta-catenin (TCF/b-cat) (AID 2282965). The conditions noted are these: HepG2 TCF/beta-catenin cis-reporter transcription, actives raise or lower the signal. The method, boiled down: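 Cells of the HepG2 line carry transiently transfected reporter units whose promoters respond to endogenous factors. Twenty-four hours post-dosing, reporter mRNA induction is measured by fluorescent RT-PCR and capillary electrophoresis, with DMSO as baseline.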

Test [11] can be described thus: ATG_TAL_CIS: Attagene CIS-FACTORIAL HepG2 Assay for human TAL Basal Promoter (AID 2282966).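 Further: background control endpoint measuring basal TAL promoter reporter mRNA not a specific factor.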 The conditions noted are these: HepG2 Attagene cis-factorial TAL promoter reporter; actives raise or lower the signal. The method, boiled down: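 After 24 hours of chemical exposure, transfected HepG2 cells yielded RNA that was converted to 6-FAM-labelled, HpaI-digested reporter fragments for capillary electrophoresis. Values derive from bidirectional fitting against DMSO controls.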

Test [12] is described as follows: ATG_TGFb_CIS: Attagene CIS-FACTORIAL HepG2 Assay for human Transforming Growth Factor (TGF) (AID 2282967). The conditions noted are these: HepG2 Attagene CIS TGFb reporter, mRNA transcription; actives raise or lower the signal. The method, boiled down: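 Cells were dosed for 24 hours, after which total RNA was reverse-transcribed and reporter sequences amplified, labeled and sized by capillary electrophoresis. Activity was fitted in both directions against DMSO.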

A short description of test [13]: ATG_VDRE_CIS: Attagene CIS-FACTORIAL HepG2 Assay for human Vitamin D Receptor Element (VDRE) (AID 2282968). The conditions noted are these: HepG2 VDRE cis-reporter transcription, actives raise or lower the signal. The method, boiled down: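 Transient MRTU transfection of HepG2, 24 h compound exposure. Readout: reporter transcripts via RT-PCR and capillary electrophoresis, fluorescence. Bidirectional fit vs DMSO.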

Test [14] concerns the target Nuclear receptor subfamily 1 group I member 3 (Homo sapiens) (UniProt Q14994). Kind of test: ATG_CAR_TRANS: Attagene TRANS-FACTORIAL HepG2 Assay for human Constitutive Androstane Receptor (CAR) (AID 2282969; active means hit-call score of the fitted dose curve at least 0.9, where 1 is the maximum;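 further: activators raise reporter mRNA above DMSO so AC50 marks induction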). The conditions noted are these: HepG2 Attagene TRANS-FACTORIAL CAR reporter. The essentials:
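Transiently transfected HepG2, multiplex TRANS reporters (CAR-Gal4 chimera driving GAL4-UAS reporter). 24 h dosing. Readout: reporter transcript by RT-PCR + capillary electrophoresis, fluorescence intensity; positive direction vs DMSO.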

For test [15], the target named is X-box-binding protein 1 (Homo sapiens) (UniProt P17861). The test can be described thus: ATG_Xbp1_CIS: Attagene CIS-FACTORIAL HepG2 Assay for human X-box Binding Protein 1 (XBP1) (AID 2282972). The conditions noted are these: HepG2 XBP1 cis-element reporter, Attagene multiplex; actives raise or lower the signal. The method, boiled down:
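Read-out: fluorescent reporter mRNA fragments resolved by capillary electrophoresis after RT-PCR. Human HepG2 liver cells carried transfected cis-promoter reporter units and were exposed to chemicals for 24 hours. Gain or loss of signal fitted relative to DMSO baseline.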

For test [16], the target named is Androgen receptor (Homo sapiens) (UniProt P10275). The test can be described thus: ATG_AR_TRANS: Attagene TRANS-FACTORIAL HepG2 Assay for human Androgen Receptor (AR) (AID 2282973; active means hit-call score of the fitted dose curve at least 0.9, where 1 is the maximum). The conditions noted are these: HepG2 Attagene TRANS-FACTORIAL AR reporter transcription. The essentials: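 Steps: transfect HepG2 with multiple GAL4-UAS reporter transcription units (TRANS format, exogenous NR-Gal4 protein); dose 24 h; isolate RNA, reverse-transcribe, PCR-amplify, FAM-label, HpaI-digest; resolve by capillary electrophoresis. Positive direction vs DMSO.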

Test [17] in a line: ATG_PBREM_CIS: Attagene CIS-FACTORIAL HepG2 Assay for human Phenobarbital-responsive Enhancer Module (PBREM) (AID 2282955). Particulars: HepG2 PBREM cis-reporter, Attagene multiplexed transcription; actives raise or lower the signal. The method, boiled down: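 After a 24 h incubation with test chemical, transfected HepG2 cells yield total RNA; reporter-specific RT-PCR products are fluorescently labelled, HpaI-digested and resolved by capillary electrophoresis against ROX size standards.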

The nature of test [18]: ATG_M_19_TRANS: Attagene TRANS-FACTORIAL HepG2 Assay for M19 Transcription Factor (Internal Marker) (AID 2282974; active means hit-call score of the fitted dose curve at least 0.9, where 1 is the maximum). Particulars: HepG2 Attagene TRANS-FACTORIAL M19 internal marker reporter. The essentials:
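Measured here: internal-marker reporter transcript from HepG2 cells transfected with MRTUs, harvested at 24 h. cDNA PCR products were 6-FAM labelled by primer extension, cut with HpaI for 2 h at 37 C, and resolved by CE.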

Test [19] has as its target Estrogen receptor (Homo sapiens) (UniProt P03372). The test can be described thus: ATG_ERa_TRANS: Attagene TRANS-FACTORIAL HepG2 Assay for human Estrogen Receptor alpha (ERa) (AID 2282970; active means hit-call score of the fitted dose curve at least 0.9, where 1 is the maximum). Particulars: HepG2 Attagene TRANS ERa GAL4 reporter, mRNA. The method, boiled down: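 Liver-derived HepG2 cells expressing chimeric nuclear receptor-Gal4 proteins from transient transfection were exposed for 24 hours. Gain of reporter mRNA signal versus DMSO, read by capillary electrophoresis of FAM-labelled PCR products, was recorded.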

In test [20] the target is Steroid hormone receptor ERR1 (Homo sapiens) (UniProt P11474). The test can be described thus: ATG_ERRa_TRANS: Attagene TRANS-FACTORIAL HepG2 Assay for human Estrogen-Related Receptor alpha (ERRa) (AID 2282971; active means hit-call score of the fitted dose curve at least 0.9, where 1 is the maximum). The conditions noted are these: HepG2 Attagene TRANS reporter, ERRa transactivation. The essentials:
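Reporter transcript induction was quantified by RT-PCR and capillary electrophoresis of FAM-labelled, HpaI-cut products after 24 h treatment of HepG2 cells carrying transiently transfected GAL4-UAS reporter units and an exogenous ERRa-Gal4 fusion; activity scored as increase over DMSO.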

Results filed as inconclusive are left out. The source made the active and inactive calls. How the source made its calls, unless noted: active means hit-call score of the fitted dose curve at least 0.9, where 1 is the maximum; inactive means score below 0.9.

Signal transducer and activator of transcription 3 (Homo sapiens), sequence (P40763 whole entry, looked up, the tested form may be a part): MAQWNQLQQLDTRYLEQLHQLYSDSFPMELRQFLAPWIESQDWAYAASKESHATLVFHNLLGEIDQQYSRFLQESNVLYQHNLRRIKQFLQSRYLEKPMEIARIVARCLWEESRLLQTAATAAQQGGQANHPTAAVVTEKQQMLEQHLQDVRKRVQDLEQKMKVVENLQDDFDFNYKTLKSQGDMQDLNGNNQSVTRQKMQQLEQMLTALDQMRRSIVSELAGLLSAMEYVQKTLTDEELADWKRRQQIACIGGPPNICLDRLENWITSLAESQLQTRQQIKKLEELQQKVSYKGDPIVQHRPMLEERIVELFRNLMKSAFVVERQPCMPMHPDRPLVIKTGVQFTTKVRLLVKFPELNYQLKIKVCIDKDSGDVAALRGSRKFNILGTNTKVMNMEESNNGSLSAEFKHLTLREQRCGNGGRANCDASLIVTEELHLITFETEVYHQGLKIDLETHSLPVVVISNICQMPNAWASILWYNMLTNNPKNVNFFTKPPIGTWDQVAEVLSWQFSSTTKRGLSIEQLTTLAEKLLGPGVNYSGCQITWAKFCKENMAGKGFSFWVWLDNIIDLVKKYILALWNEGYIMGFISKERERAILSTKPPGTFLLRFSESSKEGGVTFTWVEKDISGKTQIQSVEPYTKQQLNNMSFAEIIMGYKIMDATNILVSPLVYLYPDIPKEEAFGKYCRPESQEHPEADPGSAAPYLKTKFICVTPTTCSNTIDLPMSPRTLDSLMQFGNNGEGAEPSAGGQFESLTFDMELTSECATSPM
Transcription factor Sp1 (Homo sapiens), sequence (P08047 whole entry, looked up): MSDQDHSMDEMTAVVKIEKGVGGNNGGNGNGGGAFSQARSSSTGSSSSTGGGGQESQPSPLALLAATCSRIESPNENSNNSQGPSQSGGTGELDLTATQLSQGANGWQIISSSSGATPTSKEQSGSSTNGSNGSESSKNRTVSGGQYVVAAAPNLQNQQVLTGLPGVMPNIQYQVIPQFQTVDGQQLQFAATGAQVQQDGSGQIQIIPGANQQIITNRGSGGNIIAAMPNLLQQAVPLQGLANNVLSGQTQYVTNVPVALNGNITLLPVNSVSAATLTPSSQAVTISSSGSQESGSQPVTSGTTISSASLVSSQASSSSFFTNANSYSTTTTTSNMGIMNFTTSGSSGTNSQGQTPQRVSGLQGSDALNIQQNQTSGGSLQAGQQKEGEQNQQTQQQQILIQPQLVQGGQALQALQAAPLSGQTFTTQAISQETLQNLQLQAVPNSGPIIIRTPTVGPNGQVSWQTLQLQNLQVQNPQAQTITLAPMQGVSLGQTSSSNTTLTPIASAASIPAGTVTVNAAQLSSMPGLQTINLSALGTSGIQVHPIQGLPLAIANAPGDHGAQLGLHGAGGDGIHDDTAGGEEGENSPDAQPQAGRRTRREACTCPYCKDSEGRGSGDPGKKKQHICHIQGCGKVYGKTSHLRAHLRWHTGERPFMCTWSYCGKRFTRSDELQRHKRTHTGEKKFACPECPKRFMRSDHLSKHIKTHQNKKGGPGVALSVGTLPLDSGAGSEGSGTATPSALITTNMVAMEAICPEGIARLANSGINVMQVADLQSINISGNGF
X-box-binding protein 1 (Homo sapiens), sequence (P17861 whole entry, looked up, the tested form may be a part): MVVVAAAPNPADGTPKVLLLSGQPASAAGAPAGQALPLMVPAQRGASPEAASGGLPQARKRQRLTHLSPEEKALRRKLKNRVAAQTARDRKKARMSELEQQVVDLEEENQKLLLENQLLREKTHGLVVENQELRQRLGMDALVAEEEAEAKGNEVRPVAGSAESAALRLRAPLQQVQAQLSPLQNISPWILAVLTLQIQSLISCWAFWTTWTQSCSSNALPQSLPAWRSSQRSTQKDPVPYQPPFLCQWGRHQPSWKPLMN
Estrogen receptor (Homo sapiens), sequence (P03372 whole entry, looked up, the tested form may be a part): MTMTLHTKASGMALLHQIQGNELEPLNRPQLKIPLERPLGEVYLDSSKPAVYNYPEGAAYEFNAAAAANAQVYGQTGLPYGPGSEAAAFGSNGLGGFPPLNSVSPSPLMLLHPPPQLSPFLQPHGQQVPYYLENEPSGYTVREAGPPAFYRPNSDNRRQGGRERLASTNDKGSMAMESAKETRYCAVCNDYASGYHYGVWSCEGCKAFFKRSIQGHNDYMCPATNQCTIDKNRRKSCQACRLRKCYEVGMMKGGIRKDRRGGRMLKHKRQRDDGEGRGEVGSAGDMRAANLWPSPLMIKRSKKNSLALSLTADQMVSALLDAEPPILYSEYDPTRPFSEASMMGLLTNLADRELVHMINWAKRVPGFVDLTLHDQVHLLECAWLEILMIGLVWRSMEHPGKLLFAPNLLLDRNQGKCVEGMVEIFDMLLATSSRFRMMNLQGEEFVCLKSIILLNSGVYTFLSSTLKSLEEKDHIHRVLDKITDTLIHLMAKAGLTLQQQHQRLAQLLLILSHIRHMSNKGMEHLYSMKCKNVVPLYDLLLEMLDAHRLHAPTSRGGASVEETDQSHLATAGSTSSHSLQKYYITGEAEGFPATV
Nuclear receptor subfamily 1 group I member 3 (Homo sapiens), sequence (Q14994 whole entry, looked up, the tested form may be a part): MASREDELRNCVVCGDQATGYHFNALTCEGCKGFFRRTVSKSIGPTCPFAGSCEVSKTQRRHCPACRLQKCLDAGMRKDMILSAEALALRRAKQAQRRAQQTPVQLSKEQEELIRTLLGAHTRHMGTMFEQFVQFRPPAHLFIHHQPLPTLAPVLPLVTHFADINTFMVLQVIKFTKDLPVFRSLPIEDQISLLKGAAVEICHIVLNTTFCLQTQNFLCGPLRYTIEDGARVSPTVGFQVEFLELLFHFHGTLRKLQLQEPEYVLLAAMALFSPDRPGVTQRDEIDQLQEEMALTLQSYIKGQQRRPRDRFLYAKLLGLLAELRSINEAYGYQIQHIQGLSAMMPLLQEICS
Paired box protein Pax-6 (Homo sapiens), sequence (P26367 whole entry, looked up): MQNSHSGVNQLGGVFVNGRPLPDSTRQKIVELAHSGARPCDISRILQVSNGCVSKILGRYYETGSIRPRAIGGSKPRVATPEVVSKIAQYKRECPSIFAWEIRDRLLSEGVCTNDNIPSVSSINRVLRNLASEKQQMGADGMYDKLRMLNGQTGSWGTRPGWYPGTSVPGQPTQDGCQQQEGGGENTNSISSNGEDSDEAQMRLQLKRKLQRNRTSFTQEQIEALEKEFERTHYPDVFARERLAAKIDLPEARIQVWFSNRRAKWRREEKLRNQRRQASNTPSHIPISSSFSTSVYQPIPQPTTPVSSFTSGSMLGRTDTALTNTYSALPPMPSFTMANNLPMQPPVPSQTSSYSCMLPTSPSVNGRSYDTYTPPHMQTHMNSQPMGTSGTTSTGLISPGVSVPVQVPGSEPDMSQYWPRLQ
Androgen receptor (Homo sapiens), sequence (P10275 whole entry, looked up, the tested form may be a part): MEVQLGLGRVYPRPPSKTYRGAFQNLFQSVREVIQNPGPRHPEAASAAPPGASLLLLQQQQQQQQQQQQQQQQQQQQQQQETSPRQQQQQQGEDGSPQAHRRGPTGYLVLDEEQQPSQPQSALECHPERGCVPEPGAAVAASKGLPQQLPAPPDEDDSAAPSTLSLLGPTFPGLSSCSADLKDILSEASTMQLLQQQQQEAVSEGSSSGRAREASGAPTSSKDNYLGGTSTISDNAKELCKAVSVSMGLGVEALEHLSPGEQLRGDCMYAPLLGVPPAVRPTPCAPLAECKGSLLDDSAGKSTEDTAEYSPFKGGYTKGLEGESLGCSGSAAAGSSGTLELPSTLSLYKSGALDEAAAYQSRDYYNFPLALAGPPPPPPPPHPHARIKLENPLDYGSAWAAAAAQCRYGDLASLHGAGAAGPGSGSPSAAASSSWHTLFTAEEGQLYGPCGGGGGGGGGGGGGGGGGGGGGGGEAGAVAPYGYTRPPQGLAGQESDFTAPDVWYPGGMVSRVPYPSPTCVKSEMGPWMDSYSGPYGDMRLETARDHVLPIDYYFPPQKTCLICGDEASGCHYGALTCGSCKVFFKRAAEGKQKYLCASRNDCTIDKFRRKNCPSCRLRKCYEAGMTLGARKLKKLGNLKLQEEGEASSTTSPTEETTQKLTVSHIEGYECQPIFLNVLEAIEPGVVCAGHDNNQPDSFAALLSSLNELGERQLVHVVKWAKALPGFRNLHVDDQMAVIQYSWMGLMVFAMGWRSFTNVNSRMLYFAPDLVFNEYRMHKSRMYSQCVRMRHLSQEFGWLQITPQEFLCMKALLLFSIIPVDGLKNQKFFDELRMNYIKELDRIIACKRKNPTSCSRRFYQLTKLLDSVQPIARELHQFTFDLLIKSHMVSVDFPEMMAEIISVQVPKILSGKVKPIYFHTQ
Steroid hormone receptor ERR1 (Homo sapiens), sequence (P11474 whole entry, looked up, the tested form may be a part): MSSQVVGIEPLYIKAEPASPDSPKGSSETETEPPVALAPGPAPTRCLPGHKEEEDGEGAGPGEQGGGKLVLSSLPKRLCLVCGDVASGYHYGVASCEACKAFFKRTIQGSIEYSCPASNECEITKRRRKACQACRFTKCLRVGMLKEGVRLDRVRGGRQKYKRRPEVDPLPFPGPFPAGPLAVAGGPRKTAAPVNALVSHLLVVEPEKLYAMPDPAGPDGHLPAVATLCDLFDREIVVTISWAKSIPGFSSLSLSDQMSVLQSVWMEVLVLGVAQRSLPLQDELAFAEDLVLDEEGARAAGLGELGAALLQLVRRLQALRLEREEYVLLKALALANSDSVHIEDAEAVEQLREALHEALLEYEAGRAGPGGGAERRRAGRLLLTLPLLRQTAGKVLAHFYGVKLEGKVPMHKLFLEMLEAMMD

In the case of `COCc1cnc(C2=NC(C)(C(C)C)C(=O)N2)c(C(=O)O)c1` (stereo not drawn), the result in test [1], in test [2], in test [3], in [4], in test [5] and in [6] was inactive. Besides, the compound was called inactive in [7], in test [8], in [9], in test [10], in test [11] and in [12]. In addition, the compound was classed as inactive in test [13], in [14], in test [15] and in test [16].
Regarding `CSC(=O)c1c(C(F)F)nc(C(F)(F)F)c(C(=O)SC)c1CC(C)C`, the result in test [17], in [1], in test [3], in test [4], in [5] and in test [6] was inactive. For the same compound, the outcome in [7], in test [8], in [9], in test [10], in test [11] and in [12] was inactive. The outcome in test [14], in test [15] and in test [18] was inactive. Besides, the figures for the AC50 in [2] and in test [13] were 0.451 µM (active) and 0.789 µM (active), respectively.
For the compound `CCCC(=NOCC)C1=C(O)CC(CC(C)SCC)CC1=O` (stereo not drawn), the outcome in test [1], in [3], in test [4], in test [5], in test [6] and in [7] was inactive. Moreover, the outcome in [8], in [9], in test [10], in [11], in test [12] and in test [13] was inactive. Besides, the outcome in test [14], in test [19], in [15] and in test [18] was inactive. Moreover, in test [2], the AC50 is 29.5 µM (active).
On to `CN/C(=N\[N+](=O)[O-])NCc1cnc(Cl)s1`, for which the outcome in test [17], in test [1], in test [2], in [4], in test [5] and in test [6] was inactive. Moreover, the compound was classed as inactive in test [7], in test [8], in test [9], in test [10], in test [11] and in test [12]. Further, the compound was called inactive in test [13], in test [14] and in test [15].
On to `CC(C)N1C(=O)N(c2ccccc2)CSC1=NC(C)(C)C`, for which the call in test [1], in test [3], in [4], in [5], in [6] and in [7] was inactive. Also, the result in [8], in test [9], in [10], in test [11], in [12] and in [13] was inactive. For the same compound, the compound was called inactive in [14], in test [19], in test [15], in [16] and in test [18]. The AC50 in test [2] was 0.666 µM (active).
Regarding `COc1cc(OC)nc(NC(=O)NS(=O)(=O)c2ncccc2OCC(F)(F)F)n1`, the call in [1], in test [3], in [4], in test [5], in [6] and in test [7] was inactive. Moreover, the outcome in [8], in test [9], in [10], in test [11], in test [12] and in test [13] was inactive. For the same compound, the compound was called inactive in test [14], in test [15] and in [18]. Also, the AC50 in test [2] is 63 µM (active).
In the case of `C=C(C)CN(CC)c1c([N+](=O)[O-])cc(C(F)(F)F)cc1[N+](=O)[O-]`, the AC50 is 13.3 µM (active) in test [17], 9.5 µM (active) in [2], 25.1 µM (active) in [13] and 30.7 µM (active) in test [19]. The compound was classed as inactive in [1], in [3], in [4], in [5], in test [6] and in test [7]. In addition, the compound was classed as inactive in test [8], in test [9], in test [10], in [11], in [12] and in [14]. In addition, the compound was classed as inactive in [20], in test [15] and in test [18].
